# Screens deposited in PubChem BioAssay by National Center for Advancing Translational Sciences (NCATS).
# VACV Venus inh: inhibitors of vaccinia virus (Venus reporter); actives 0.46% (n = 330,000); AID 720580; Potency, µM (titrated, usually from 36.5 µM), for inactives: top-dose activity change, negative = inhibition, actives largely listed as inhibitors; Vaccinia virus Venus reporter expression, fluorescence; calls by dose curve; tested in A549 cells; also: % is scaled to controls: 0 for no effect and ±100 for the full control effect; nearly all actives have a fitted effect of over 30% in size
# AMA1 RON2 block: AMA1-RON2 (P. falciparum) interaction inhibition; AlphaScreen AMA1-biotinylated RON2 peptide binding; actives 0.2% (n = 360,000); AID 720542; Potency, µM (highest dose often 58.2 µM), inactives show top-dose activity change, negative = inhibition, hits mostly inhibitors;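 also: 0% = vehicle wells and -100% = peptide control; nearly all actives have a fitted effect of over 45% in size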
#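 AMA1 (3D7) with his tag at 25 nM final met compounds first, then biotinylated RON2 peptide at 25 nM; detection used donor plus acceptor beads, 10 µg/mL apiece, read by AlphaScreen after 30 min at room temperature.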
# Vaccinia mCherry: vaccinia inhibition (mCherry reporter); Vaccinia virus mCherry reporter infection, fluorescence; actives 0.63% (n = 310,000); Potency, µM (highest dose often 36.5 µM), inactives show top-dose activity change, negative = inhibition, most hits filed as inhibitors; calls by dose curve; tested in A549 cells; also: % is scaled to controls: 0 for no effect and ±100 for the full control effect; nearly all actives have a fitted effect of over 35% in size
# AmpC inh no detg: AmpC beta-lactamase inhibition without detergent | P00811 | AmpC nitrocefin hydrolysis, absorbance 480 nm, 0.0001% Triton | Potency, µM (top dose mostly 57.1 µM), for inactives: at the top dose activity change, negative = inhibition, hits mostly inhibitors | actives 0.52% (n = 330,000) | AID 485341;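 also: plate controls were no compound for no effect and no enzyme for full effect; nearly all actives have a fitted effect of over 20% in size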
# Target sequence (P00811 whole entry, looked up): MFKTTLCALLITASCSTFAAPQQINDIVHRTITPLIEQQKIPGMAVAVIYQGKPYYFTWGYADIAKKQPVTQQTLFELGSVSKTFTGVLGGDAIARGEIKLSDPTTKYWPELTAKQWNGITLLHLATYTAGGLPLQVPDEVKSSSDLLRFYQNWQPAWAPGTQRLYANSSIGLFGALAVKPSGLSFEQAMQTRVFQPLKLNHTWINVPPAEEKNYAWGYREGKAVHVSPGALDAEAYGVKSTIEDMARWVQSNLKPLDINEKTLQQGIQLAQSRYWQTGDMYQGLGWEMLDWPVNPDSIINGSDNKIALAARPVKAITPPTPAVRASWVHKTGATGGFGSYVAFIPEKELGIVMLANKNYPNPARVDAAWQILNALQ
#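 20 mM phosphate pH 7.0 + 0.01% (detergent screen) or 0.0001% Triton X-100; 5.3 nM AmpC reagent; cpd preinc 15 min RT; nitrocefin (800 uM stock) to start; A480 q20 s × 4 min; Activity was normalised to no-enzyme and no-compound control wells.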
# SARS PLpro yeast: blocks SARS-CoV papain-like protease in a yeast assay; S. cerevisiae expressing SARS-CoV PLpro, growth rescue; Potency, µM (titrated, usually from 32.9 µM), without a hit: top-dose activity, positive = growth rescue, usual class: activators; actives 0.19% (n = 330,000); calls by dose curve; also: 0% is about no effect; nearly all actives have a fitted effect of over 55% in size
# AmpC inh detg: blocks E. coli AmpC beta-lactamase in detergent assay | actives 0.041% (n = 370,000) | Potency, µM (series often up to 114 µM), without a hit: at the top dose activity change, negative = inhibition, most hits filed as inhibitors | AID 485294 | AmpC hydrolysis of nitrocefin, absorbance 480 nm, 0.01% Triton;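 also: 0% = no-compound wells and -100% = no-enzyme wells; nearly all actives have a fitted effect of over 25% in size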
#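 AmpC (5.3 nM in the dispensed reagent) in 20 mM phosphate pH 7.0 with 0.01% (detergent screen) or 0.0001% Triton X-100 was preincubated with compounds for 15 min at room temperature. Nitrocefin was then added from an 800 uM solution, and hydrolysis was followed at 480 nm.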
# Starred values were filed as active, the others as inactive; i = inactive; ? = inconclusive; . = not tested or not shown; [ ] = remark or other dose. In the library only some 1.4% were active in any assay of this set; here they are far more common. Unless noted, calls follow the shape of the dose curve; as a rule, active = well fitted curve in the direction sought with a large enough effect; inconclusive = small, poorly fitted or top-dose-only effect, or another doubt; inactive = no such curve, though single readings can be large; an effect the other way counts as inactive or inconclusive. Potency is read from the fitted curve at half-maximal effect.
SMILES,VACV Venus inh,AMA1 RON2 block,Vaccinia mCherry,AmpC inh no detg,SARS PLpro yeast,AmpC inh detg
CCC(NC(=O)Nc1ncccc1C)(C(F)(F)F)C(F)(F)F,-8%,2%,.,-7%,0%,-15%
O=C(N/N=C/c1ccccc1O)C(=O)N1CCCCCC1,-27%,19%,7.9µM*,-27%,27%,-1%
COc1ccccc1N1CCN(/N=C/C=C\c2ccccc2[N+](=O)[O-])CC1,-22%,20µM*,?,35%,-4%,-4%
CN1CCN(CCNC(=O)c2cnn(-c3cccc(Cl)c3)c2C2CCN(C(=O)OC(C)(C)C)CC2)CC1,-19%,.,-23%,.,.,3%
Oc1c(CN2CCOCC2)cc(CN2CCOCC2)c(O)c1O,8%,11µM*,-2%,.,.,.
O=C(CCc1nc2ccccc2s1)N1CCOc2ccc(CN3CCc4sccc4C3)cc2C1,0%,.,-16%,.,.,.
C(=NN1CCCCCC1)c1ccccc1,0%,-19%,-15%,.,.,.
CCCCCCCCCCOC(=O)Cn1c(COc2ccc(Cl)cc2)[n+](C)c2ccccc21,10µM*,-3%,?,90%,-12%,-15%
O=c1c2ccccc2nc(/C=C/c2cccnc2)n1CCc1ccccc1,0%[7.34 µM],-6%,i[7.34 µM],38%,-4%,6%
COCc1c(C(=O)N2CCN(c3ccccc3)CC2)cnn1-c1nccc(-c2ccco2)n1,-11%,.,-21%,.,.,.
COc1cccc(N2CCN(c3ncnc4c3cnn4-c3ccc(C)cc3C)CC2)c1,?,-19%,14µM*,43%,8%,-4%
COc1ccc(C)cc1NCc1ccc([N+](=O)[O-])cc1,-4%,?,i,-20%,2%,-17%
CCC(C)NCCOc1ccc(C)cc1[N+](=O)[O-] (stereo not drawn),0%,-9%,-8%,-18%,-1%,3%
Cc1cnc(C)c(-c2cccc3c2OC(CNC(=O)C2(c4ccc(Cl)cc4)CC2)C3)n1 (stereo not drawn),-5%,.,-10%,.,.,.
Cc1cc(NC(=O)c2cc(CC(C)C)on2)no1,-11%,-1%,0%,-8%,-6%,?
NC(C(=O)O)c1cc(O)cc(O)c1 (stereo not drawn),-10%,.,i,.,.,.
COc1ccccc1N1CCN(/N=C/C=C\c2ccco2)CC1,7%,?,.,20%,-8%,5%
Cc1[nH]c2ccccc2c1C(=O)C(C)OC(=O)c1ccccc1NCCO (stereo not drawn),.,1%,.,28µM*,-5%,?
CCN(CC)C(=O)COC(=O)c1ccc(O)cc1,-4%,19%,-12%,.,.,-6%
Cc1cc(NC(=O)NCc2ccco2)ccc1NC(=O)NCc1ccco1,4%,0%,-18%,.,.,.
CN(C)c1ccc(C=C2C=C(c3ccccc3)OC2=O)cc1,-30%,8.9µM*,-8%,.,.,.
C=CCC[C@@H](Cc1ccc(F)cc1)C(=O)OC[C@@H](Cc1c[nH]c2ccccc12)NC(=O)[C@H](CC=C)CC(=O)N[C@H](CO)Cc1ccccc1,11µM*,8%,-32%,-16%,2%,.
NS(=O)(=O)c1cccc(NS(=O)(=O)c2ccc(/C=C/C(=O)OCC(=O)c3ccccc3)cc2)c1,-4%,-1%,-17%,3.5µM*,0%,-14%
Cc1ccc(-n2ncc(C(=O)NCCN3CCC(Cc4ccccc4)CC3)c2C2CCN(C(=O)OC(C)(C)C)CC2)cc1,11µM*,.,?,.,.,-1%
CCC(C)Sc1nc2c(cnn2-c2ccc(C)c(C)c2)c(=O)[nH]1 (stereo not drawn),-9%,-2%,i,40µM*,-2%,-14%
SMILES,VACV Venus inh,AMA1 RON2 block,Vaccinia mCherry,AmpC inh no detg,SARS PLpro yeast,AmpC inh detg
CNC(=S)N1N=C(c2ccc(C)cc2)CC1c1ccc(N(C)C)cc1 (stereo not drawn),-7%,28µM*,i,22%,0%,0%
O=C(NCC1CCCO1)C(=Cc1cccc([N+](=O)[O-])c1)C(=O)NCC1CCCO1 (stereo not drawn),?,27%,13µM*,-17%,-3%,-6%
CC1CCCC(C)N1/N=C/C=C/c1ccccc1[N+](=O)[O-] (stereo not drawn),0%,16µM*,-9%,-14%[11.4 µM],-2%,-11%
CN1c2ccc([N+](=O)[O-])cc2CC2(C(=O)NC(=O)NC2=O)C1c1ccccc1 (stereo not drawn),-11%,-22%,-2%,4µM*,17%,-11%
Cc1cn2c(=O)cc(COC(=O)c3cccc(NC(=O)COc4ccccc4)c3)nc2s1,-15%,.,-23%,.,.,8%
CC(=O)c1ccc(NC(=O)c2cc(CC(C)C)on2)cc1,4%,16%,9%,50µM*,0%,?
CN(C)CC(C)(C)CNC(=O)c1cnn(-c2ncc3c(n2)-c2ccccc2CC3)c1-c1ccco1,-7%,.,-3%,.,.,.
O=CC(=O)c1ccc(F)cc1,-7%,.,-15%,.,.,.
CC(C)(C)NC(=O)C(c1ccc(-c2ccccc2)cc1)N(C[C@H]1CC[C@@H]([C@@H]2CC[C@H](CO)O2)O1)C(=O)c1ccc2ccccc2c1 (stereo partly drawn),-10%,-14%,-7%,191%,-1%,.
CN(C)c1cc2c(c(N(C)C)c1)C(=O)c1ccccc1C2=O,?,18µM*,-26%,24%,-9%,0%
Cc1cc(/C=C2\Sc3ccccc3N2C)cc(C)[n+]1CC1CCCO1 (stereo not drawn),?,1%,8.9µM*,1%,-5%,-12%
COc1cccc(N2C(N)=NC(N)=NC2(C)C)c1,?,8%,.,-19%,1%,-10%
Cc1cccc(S(=O)(=O)Nc2cccc(-c3ccc(N4CCCCC4)nn3)c2)c1,-11%,.,i,.,.,2%
CC(C)(C)OC(=O)N1CCC(c2c(C(=O)NCCN3CCC(Cc4ccccc4)CC3)cnn2-c2cccc(Cl)c2)CC1,11µM*,.,11µM*,.,.,29%
Cc1ccccc1NC(=O)CSc1nc(COc2ccccc2)nc2ccccc12,-7%,-5%,i,-16%,-12%,-10%
c1coc(-c2ccc3ncnc(NCc4cccs4)c3c2)c1,.,.,.,-42%,2%,-20%
COc1ccccc1NC(=O)c1ccc(NS(=O)(=O)c2cccc3cccnc23)cc1,-29%,-19%,?,7.9µM*,2%,-3%
Cc1cnc(-n2ncc(C(=O)N(C)Cc3cccc4ncccc34)c2C(C)C)nc1-c1ccc(F)cc1,-16%,.,i,.,.,.
COCc1nnc(NC(=O)c2ccc(S(=O)(=O)N(C)c3ccccc3)cc2)o1,-11%,50%,-22%,40µM*,-3%,?
CC[N+]1(CC(=O)c2ccc(Br)cc2)CCCCC1,-16%,.,-20%,.,.,.
